This note sets out measurements from PubChem BioAssay (NCI).

This is part of a sample that, as a whole, favours compounds with a hit. Of some 83,000 tested, about 20% had one in any assay.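 Cells were grown in 96-well plates and exposed to the test compound at a single concentration for 48 hours; results are reported as percent growth, with values below 10 considered active.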 A number with no mark means an inactive call. The source made the active and inactive calls.

Holding throughout (assay): NCI-60 one-dose screen, 48 h (100 = growth as untreated, 0 = no growth, -100 = all killed)
What all share (conditions): 10 µM unless noted

Test [1] deals with HCT-15 colon.
Test [2] relates to HT29 colon.
Test [3] concerns SNB-75 CNS.
Test [4] relates to SNB-19 CNS.
Test [5] has as its system PC-3 prostate.
The test system of test [6] is SK-MEL-5 melanoma.
The test system of test [7] is UACC-62 melanoma.
Test [8] deals with LOX IMVI melanoma.
Test [9] has as its system SK-MEL-28 melanoma.
The subject of test [10] is SK-MEL-2 melanoma.
Test [11] has as its system SN12C renal.
Test [12] concerns UO-31 renal.
Test [13] relates to TK-10 renal.
For test [14], the system named is ACHN renal.
Test [15] concerns CAKI-1 renal.
In test [16] the test system is A498 renal.
The test system of test [17] is MOLT-4 leukemia.
Test [18] deals with EKVX NSCLC.
In test [19] the test system is CCRF-CEM leukemia.

Take `Oc1c(N=Nc2nn[nH]n2)ccc2ccccc12`: the growth in test [1] is 68.2%; in test [2], 81.8%; in test [3], 143%; in test [4], 92.6%; in [5], 67.6%; in [6], 38.4%. Further, the growth was 77% in test [7]; 78% in test [8]; 94.6% in test [9]; 107% in test [10]; 84.3% in [11]; 59.1% in test [12]. Besides, the growth in [13] is 132%; in [14] it was 86.8%; in [15] it was 98.2%; in test [16], 102%; in test [17] it was 99.2%.
Turning to `Cn1c(N2N=C(c3ccc(Cl)cc3)CC2c2ccccc2)nc(-c2ccccc2)c(C#N)c1=O` (configuration not stated), the growth in test [1] is 80%; in [2], 79.3%; in test [3], 91.4%; in test [4] it was 88.8%; in test [5], 49.7%; in test [6] it was 54.7%. Further, the growth in test [7] is 58.9%; in test [8], 70.9%; in [9] it was 94.5%; in test [10], 78.4%; in test [11], 67.3%; in test [12], 60.5%. For the same molecule, the growth in test [13] is 117%; in test [14] it was 77.2%; in test [15] it was 63.7%; in [17], 60.1%.
As for `CCN1CC2=C(Nc3nc(SC)[nH]c(=O)c3C2c2cc(OC)c(OC)c(OC)c2)/C(=C/c2cc(OC)c(OC)c(OC)c2)C1` (configuration not stated), the growth in test [1] was 104%; in [2], 99.1%; in test [3], 92.2%; in [4], 91.6%; in test [5] it was 92.2%; in [6], 88.6%. Also, the growth in [7] was 90.1%; in test [8], 91.1%; in test [9] it was 104%; in [10], 117%; in test [18] it was 87.3%; in test [11], 95.9%. Also, the growth in [12] is 106%; in test [14], 87.9%; in test [15], 108%; in test [16], 104%; in test [19], 84.7%; in test [17], 82.5%.
For `COc1cc(/C=N/OC(=O)Nc2ccccc2)cc(OC)c1OC`, the growth in test [1] is 112%; in test [2] it was 104%; in test [3], 85.2%; in test [4], 105%; in test [5] it was 91.1%; in [6], 102%. The growth in [7] is 90.5%; in test [8] it was 90.6%; in test [9], 104%; in test [10], 115%; in [18] it was 117%; in [11], 94.4%. Besides, the growth is 69% in test [12]; 99% in test [13]; 107% in test [14]; 110% in [15]; 98.1% in test [19]; 100% in test [17].
For `O=C1c2cccc3c([N+](=O)[O-])ccc(c23)C(=O)N1CCCCl`, the growth in [1] is -82.6% [100 µM] (active); in test [2] it was -63.2% [100 µM] (active); in test [3] it was -98.6% [100 µM] (active); in test [4], -97.8% [100 µM] (active); in test [5], -90.8% [100 µM] (active); in [6], -95.6% [100 µM] (active). The growth in test [7] is -96.3% [100 µM] (active); in [8], -85.5% [100 µM] (active); in test [9] it was -97.3% [100 µM] (active); in test [10] it was -94.9% [100 µM] (active); in test [11], -93.1% [100 µM] (active); in test [12] it was -86.6% [100 µM] (active). In addition, the growth in test [13] was -50.2% [100 µM] (active); in [14], -96.1% [100 µM] (active); in test [15], -91.4% [100 µM] (active); in test [16], -92.4% [100 µM] (active); in test [17], -11.3% [100 µM] (active).
Take `COc1cc(OC)c2c(c1Cl)O[C@]1(C2=O)C(OCc2ccccc2)=CC(=O)C[C@H]1C`: the growth is 15.7% in test [1]; 7.63% (active) in test [2]; 24.2% in test [3]; 36.2% in [4]; 6.5% (active) in test [5]; -75% (active) in test [6]. In addition, the growth in [7] was 6.94% (active); in [8], 17.9%; in test [9], 16.4%; in test [10] it was 2.04% (active); in test [11] it was 13.3%; in test [12], 9% (active). For the same molecule, the growth in test [13] was 15.9%; in test [14] it was 6.86% (active); in test [15], 10.9%; in test [16], -0.948% (active); in test [19], 10.4%; in test [17] it was 14.1%.
`O=C(C(=O)N1CCOCC1)c1cn(CCCn2cc(C(=O)C(=O)N3CCOCC3)c3ccccc32)c2ccccc12`: the growth in test [1] is 104%; in test [2] it was 99.7%; in test [3] it was 94.7%; in [4], 93.9%; in test [5], 89.9%; in test [6], 100%. For the same molecule, the growth in test [7] was 93.5%; in test [8], 104%; in [9], 110%; in test [10], 100%; in test [18], 104%; in test [11] it was 96.3%. In addition, the growth is 75.3% in test [12]; 97.6% in test [13]; 100% in test [14]; 104% in test [15]; -13.1% (active) in [19]; 104% in test [17].
`COc1c(Br)cc(C(c2cc(Br)c(OC)c(Br)c2)c2ccccc2C(=O)O)cc1Br`: the growth in test [1] is 115%; in [2], 100%; in test [3], 76.7%; in test [4] it was 95.9%; in [5] it was 89.9%; in [6], 100%. In addition, the growth in test [7] is 97.9%; in test [8], 96.6%; in test [9], 112%; in test [10], 114%; in test [11], 96%; in [12], 68.9%. Moreover, the growth is 106% in [13]; 91.2% in [14]; 91.6% in test [15]; 107% in [16]; 89.4% in [17].
Turning to `O=C(Nc1nc(-c2ccc(Cl)cc2)cs1)c1cc(-c2ccc(Br)cc2)nc2ccc(Cl)cc12`, the growth in test [1] is 10.8%; in test [2], 9.1% (active); in [3], 32.7%; in [4], 56%; in test [5], 40.2%; in test [6], 14%. The growth in [7] was 42%; in test [8] it was 20.3%; in [9], 52.9%; in [10], 22.8%; in test [18], 77.3%; in test [11], 35.8%. Besides, the growth in test [12] is 34.7%; in test [13], 130%; in [14] it was 63.6%; in [15], 81.4%; in test [19], 39.2%; in [17] it was 18.5%.
